Laboratory results: PubChem BioAssay AID1159580 (chemical genetic matrix, 2015)
Where “and” joins values, the source holds several entries; their conditions need not be identical. Equal entries are not always repeated. Out of some 5,500 compounds screened, about 2,000 (36%) were called active. Roughly 18% stayed inconclusive and do not appear here. No stated cut-off is given here; in the data, active means normalized growth mostly below about 0.91 (no sharp cut-off); inconclusive means no clear call, values can overlap the other calls; inactive means mostly above about 0.92. The list shows a part of the results.

Experiment: chemical genetic growth profiling, strain panel (AID 1159580);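 further: tested at 20 µM; growth read once vehicle control cultures reached saturation at 30 °C; 1 = growth at the plate median or of vehicle wells; lower values mean less growth of the strain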
Details: S. cerevisiae deletion strains, growth OD

Measured: normalized growth

COc1cc(C(C)=O)cc(OC)c1O
inactive: locus YAL013W, strain DEP1, active compounds read low 0.991 | locus YAL021C, strain ccr4, active compounds read low 1.04 | locus YAL026C, strain drs2, active compounds read low 1.03 | locus YAL030W, strain snc1, active compounds read low 1.01 | locus YBL061C, strain skt5, active compounds read low 1.03 | locus YBR009C, strain hhf1, active compounds read low 1.04 | locus YBR021W, strain FUR4, active compounds read low 1.01 | locus YBR023C, strain chs3, active compounds read low 1.03 | locus YBR171W, strain sec66, active compounds read low 1.03 | locus YBR229C, strain ROT2, active compounds read low 0.998 | locus YBR231C, strain swc5, active compounds read low 1.02 | locus YBR279W, strain paf1, active compounds read low 1.02 | locus YCL011C, strain gbp2, active compounds read low 1.03 | locus YCL016C, strain dcc1, active compounds read low 1.02 | locus YCL029C, strain bik1, active compounds read low 1 | locus YCL061C, strain MRC1, active compounds read low 1.02 | locus YCL069W, strain vba3, active compounds read low 1.01 | locus YCR088W, strain abp1, active compounds read low 1.02 | locus YDL005C, strain med2, active compounds read low 1.02 | locus YDL035C, strain GPR1, active compounds read low 0.993 | locus YDL040C, strain nat1, active compounds read low 1.01 | locus YDL074C, strain BRE1, active compounds read low 1.04 | locus YDL101C, strain DUN1, active compounds read low 1.01 | locus YDL134C, strain PPH21, active compounds read low 0.991 | locus YDL185W, strain tfp1, active compounds read low 1 | locus YDL192W, strain arf1, active compounds read low 0.99 | locus YDR001C, strain nth1, active compounds read low 1.01 | locus YDR069C, strain doa4, active compounds read low 1.04 | locus YDR101C, strain arx1, active compounds read low 1.01 | locus YDR137W, strain rgp1, active compounds read low 1.08 | locus YDR150W, strain NUM1, active compounds read low 0.978 | locus YDR159W, strain sac3, active compounds read low 1.05 | locus YDR162C, strain NBP2, active compounds read low 0.986 | locus YDR195W, strain ref2 1.05 | locus YDR297W, strain sur2, active compounds read low 1.02 | locus YDR318W, strain mcm21, active compounds read low 0.991 | locus YDR334W, strain swr1, active compounds read low 1.02 | locus YDR335W, strain msn5, active compounds read low 1.02 | locus YDR388W, active compounds read low 0.994 | locus YDR392W, strain spt3, active compounds read low 0.971 | locus YDR502C, strain sam2, active compounds read low 1.01 | locus YEL003W, strain gim4, active compounds read low 1.04 | locus YEL037C, strain rad23, active compounds read low 1.02 | locus YEL061C, strain CIN8 (second series), active compounds read low 1.03 | locus YEL061C, strain CIN8, active compounds read low 0.999 | locus YER015W, strain faa2, active compounds read low 1.02 | locus YER016W, strain bim1, active compounds read low 1.01 | locus YER110C, active compounds read low 1 | locus YER111C, strain swi4, active compounds read low 1.03 | locus YER155C, strain BEM2 (second series), active compounds read low 1.03 | locus YER155C, strain BEM2, active compounds read low 0.994 | locus YER167W, strain BCK2, active compounds read low 0.977 | locus YFR010W, strain ubp6, active compounds read low 1.03 | locus YGL078C, strain dbp3, active compounds read low 0.998 | locus YGL086W, strain mad1, active compounds read low 1.02 | locus YGL167C, strain pmr1, active compounds read low 1.03 | locus YGL173C, strain kem1, active compounds read low 1.04 | locus YGL227W, strain vid30, active compounds read low 1.03 | locus YGL240W, strain doc1, active compounds read low 1.04 | locus YGL248W, strain PDE1, active compounds read low 0.998 | locus YGL253W, strain hxk2, active compounds read low 1.02 | locus YGR135W, strain pre9, active compounds read low 0.994 | locus YGR252W, strain gcn5, active compounds read low 1.02 | locus YHR013C, strain ard1, active compounds read low 1.02 | locus YHR027C, strain rpn1, active compounds read low 1.02 | locus YHR030C, strain SLT2, active compounds read low 1 and 0.985 | locus YHR079C, strain IRE1 (second series), active compounds read low 0.999 | locus YHR079C, strain IRE1, active compounds read low 0.983 | locus YHR094C, strain hxt1, active compounds read low 1 | locus YHR129C, strain ARP1, active compounds read low 1.01 | locus YHR142W, strain chs7, active compounds read low 1.03 | locus YHR200W, strain rpn10, active compounds read low 0.993 | locus YIL066C, strain RNR3, active compounds read low 0.983 | locus YIL073C, strain SPO22, active compounds read low 0.998 | locus YIL125W, strain kgd1, active compounds read low 0.997 | locus YIR030C, strain dcg1, active compounds read low 1.01 | locus YJL092W, strain hpr5, active compounds read low 1.02 | locus YJL095W, strain BCK1 (second series), active compounds read low 1.01 | locus YJL095W, strain BCK1, active compounds read low 1.05 and 0.999 | locus YJL115W, strain asf1, active compounds read low 1.02 | locus YJL129C, strain trk1, active compounds read low 1.05 | locus YJL134W, strain LCB3, active compounds read low 0.993 | locus YJL154C, strain vps35, active compounds read low 1.01 | locus YJL164C, strain tpk1, active compounds read low 1 | locus YJL166W, strain qcr8, active compounds read low 1.04 | locus YJL168C, strain set2, active compounds read low 0.997 | locus YJL187C, strain SWE1 (second series), active compounds read low 1.02 | locus YJL187C, strain SWE1, active compounds read low 1.02 | locus YJR043C, strain POL32, active compounds read low 0.981 | locus YJR066W, strain TOR1, active compounds read low 0.963 | locus YKL009W, strain mrt4, active compounds read low 1.05 | locus YKL068W, active compounds read low 0.993 | locus YKL085W, strain MDH1 (second series), active compounds read low 0.986 | locus YKL085W, strain MDH1, active compounds read low 0.986 | locus YKL160W, strain elf1, active compounds read low 1.03 | locus YKL190W, strain CNB1, active compounds read low 1.01 | locus YKR001C, strain vps1, active compounds read low 0.987 | locus YKR026C, strain gcn3, active compounds read low 0.995 | locus YKR091W, strain srl3, active compounds read low 1.02 | locus YLL001W, strain dnm1, active compounds read low 1.01 | locus YLL026W, active compounds read low 1.02 | locus YLL041C, strain sdh2, active compounds read low 1.02 | locus YLR027C, strain aat2, active compounds read low 1.01 | locus YLR039C, strain RIC1, active compounds read low 1.02 | locus YLR058C, strain SHM2, active compounds read low 0.998 | locus YLR102C, strain apc9, active compounds read low 1 | locus YLR113W, strain HOG1, active compounds read low 0.981 | locus YLR221C, strain rsa3, active compounds read low 1.04 | locus YLR258W, strain gsy2, active compounds read low 1.03 | locus YLR262C, strain YPT6 (second series), active compounds read low 1.07 | locus YLR262C, strain YPT6, active compounds read low 1.07 | locus YLR268W, strain sec22, active compounds read low 1.05 | locus YLR320W, strain mms22, active compounds read low 1.04 | locus YLR330W, strain CHS5, active compounds read low 0.988 | locus YLR342W, strain FKS1 (second series), active compounds read low 1 | locus YLR342W, strain FKS1, active compounds read low 1.02 | locus YLR357W, strain rsc2, active compounds read low 1.06 | locus YLR370C, strain arc18, active compounds read low 1.02 | locus YLR371W, strain rom2, active compounds read low 1.01 | locus YLR384C, strain iki3, active compounds read low 1.01 | locus YLR418C, strain cdc73, active compounds read low 0.967 | locus YML016C, strain PPZ1, active compounds read low 1.01 | locus YML032C, strain rad52, active compounds read low 0.957 | locus YML120C, strain ndi1, active compounds read low 1.03 | locus YML124C, strain tub3, active compounds read low 0.992 | locus YMR058W, strain fet3, active compounds read low 1.02 | locus YMR078C, strain ctf18, active compounds read low 1 | locus YMR125W, strain sto1, active compounds read low 1.04 | locus YMR129W, active compounds read low 1.03 | locus YMR205C, strain PFK2, active compounds read low 1.08 | locus YMR223W, strain ubp8, active compounds read low 0.999 | locus YMR231W, strain pep5, active compounds read low 1.01 | locus YMR307W, strain GAS1, active compounds read low 0.981 | locus YNL067W, strain RPL9B, active compounds read low 1.03 | locus YNL071W, strain lat1, active compounds read low 1.02 | locus YNL183C, strain NPR1, active compounds read low 0.972 | locus YNL209W, strain ssb2, active compounds read low 1.03 | locus YNL233W, strain BNI4, active compounds read low 1.03 | locus YNL248C, strain rpa49, active compounds read low 1.04 | locus YNL250W, strain rad50, active compounds read low 0.988 | locus YNL271C, strain bni1, active compounds read low 0.996 | locus YNL298W, strain CLA4, active compounds read low 1.01 | locus YNL307C, strain MCK1, active compounds read low 1 | locus YNL322C, strain KRE1 (second series), active compounds read low 1.03 | locus YNL322C, strain KRE1, active compounds read low 0.986 | locus YNR049C, strain mso1, active compounds read low 1.02 | locus YNR052C, strain pop2, active compounds read low 0.993 | locus YOL006C, strain TOP1, active compounds read low 1.02 | locus YOL012C, strain htz1 0.701 | locus YOL147C, strain pex11, active compounds read low 0.994 | locus YOR001W, strain rrp6, active compounds read low 1.03 | locus YOR061W, strain CKA2, active compounds read low 0.995 | locus YOR069W, strain VPS5, active compounds read low 0.996 | locus YOR070C, strain gyp1, active compounds read low 1.01 | locus YOR080W, strain dia2, active compounds read low 1.04 | locus YOR083W, strain WHI5, active compounds read low 1.03 | locus YOR106W, strain vam3, active compounds read low 1.07 | locus YOR136W, strain idh2, active compounds read low 1 | locus YOR144C, strain elg1, active compounds read low 0.997 | locus YOR184W, strain ser1, active compounds read low 0.994 | locus YOR231W, strain MKK1, active compounds read low 0.979 | locus YOR265W, strain rbl2, active compounds read low 1.02 | locus YOR270C, strain vph1, active compounds read low 1.1 | locus YOR290C, strain snf2, active compounds read low 0.995 | locus YOR316C, strain cot1, active compounds read low 0.998 | locus YPL051W, strain arl3, active compounds read low 1.02 | locus YPL055C, strain LGE1, active compounds read low 1.01 | locus YPL078C, strain atp4, active compounds read low 1.02 | locus YPL106C, strain sse1, active compounds read low 1.06 | locus YPL240C, strain hsp82, active compounds read low 1.04 | locus YPL256C, strain CLN2, active compounds read low 0.976 | locus YPR119W, strain clb2, active compounds read low 0.991 | locus YPR141C, strain kar3, active compounds read low 0.989 | locus YPR163C, strain tif3, active compounds read low 1 | locus YPR167C, strain met16, active compounds read low 0.989 | strain wtn01, active compounds read low 1.03
